The list is not random: actives were taken first. Their share in the collection is about 8.3%.
HCMV inh – human cytomegalovirus inhibition. HFF cells, HCMV-luciferase reporter, 72 h; stronger effect = lower value. activity change, negative = inhibition, % at 57.5 µM. hit rate 4.5% among 410,000. AID 1259415; in the data active = activity change below about -60%; inconclusive = no clear call, values can overlap the other calls; inactive = above about -39%; also: % is scaled to controls: 0 for no effect and ±100 for the full control effect
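Steps: HFFs plated, 16 h 37C; compounds added; HCMV-luciferase added to MOI 1 PFU/cell; 72 h 37C; OneGlo reagent, 5 min room temperature; luminescence read, normalized to controls.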
FMDV inh – antivirals against foot and mouth disease virus. FMDV antiviral cell-based qHTS. hit rate 1.2% among 410,000. Potency, µM (titrated, usually from 57.9 µM), for the others: at the top dose activity change, negative = inhibition, usual class: inhibitors. AID 1159524; calls by dose curve; tested in HEK293T cells; also: read-out not given here; potency is read from the fitted curve at half-maximal effect; % is scaled to controls: 0 for no effect and ±100 for the full control effect; nearly all actives have a fitted effect of over 45% in size
Lassa entry inh – blocks Lassa virus binding to or entry into cells; Lassa virus pseudotype entry inhibition, cell reporter; Potency, µM (titrated, usually from 37.9 µM), without a hit: top-dose activity change, negative = inhibition, actives largely listed as inhibitors; hit rate 1.2% among 300,000; AID 540256; calls by dose curve; tested in HEK293 cells; also: potency is read from the fitted curve at half-maximal effect; % is scaled to controls: 0 for no effect and ±100 for the full control effect; nearly all actives have a fitted effect of over 50% in size
Marburg entry inh – Marburg virus entry inhibition; Potency, µM (titrated, usually from 37.8 µM), without a hit: top-dose activity change, negative = inhibition, most hits filed as inhibitors; hit rate 1.8% among 300,000; Marburg virus pseudotyped entry inhibition, cell reporter; calls by dose curve; tested in HEK293 cells; also: potency is read from the fitted curve at half-maximal effect; % is scaled to controls: 0 for no effect and ±100 for the full control effect
HCV inhibitor – inhibitors of hepatitis C virus infection. Huh7.5.1 HCVcc-Cre infection, luciferase reporter, 44 h. Potency, µM (doses to about 41.8 µM), for the others: at the highest dose activity change, negative = inhibition, usual class: inhibitors. hit rate 3.4% among 340,000; also: potency is read from the fitted curve at half-maximal effect; % is scaled to controls: 0 for no effect and ±100 for the full control effect
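Reporter virus HCVcc-Cre (~0.5 moi) infects cells exposed to compound; seeding density 1,000 cells/well with 4 h settling beforehand. Luminescence, 15 sec read, taken 44 h post-infection following a 15 min RT substrate incubation.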
Giardia FBPA inh-1 – blocks Giardia fructose-bisphosphate aldolase activity | purified Giardia FBPA | hit rate 0.71% among 290,000 | Potency, µM (doses to about 59.6 µM), for inactives: at the highest dose activity, negative = inhibition, actives largely listed as inhibitors | AID 2451 | A8B2U2; also: potency is read from the fitted curve at half-maximal effect; % is scaled to controls: 0 for no effect and ±100 for the full control effect; nearly all actives have a fitted effect of over 55% in size
Target sequence (A8B2U2 whole entry, looked up): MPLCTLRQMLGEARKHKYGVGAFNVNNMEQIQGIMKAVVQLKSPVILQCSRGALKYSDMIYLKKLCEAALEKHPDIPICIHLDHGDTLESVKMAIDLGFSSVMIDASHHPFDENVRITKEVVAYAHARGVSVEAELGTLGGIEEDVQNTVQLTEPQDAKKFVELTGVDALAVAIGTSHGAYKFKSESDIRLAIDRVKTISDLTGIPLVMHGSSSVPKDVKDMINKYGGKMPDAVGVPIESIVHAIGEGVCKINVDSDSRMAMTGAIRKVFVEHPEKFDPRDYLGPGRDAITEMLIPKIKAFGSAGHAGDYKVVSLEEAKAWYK
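40 nM FBPA preincubated 10 min at RT with compound (up to 57.5 uM final), then substrate plus GAPDH/TPI/NAD/arsenate coupling and diaphorase/resazurin added. Fluorescence read after 20 min at RT, 525/598 nm.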
Giardia growth – blocks growth of Giardia lamblia trophozoites. shares compounds with Giardia FBPA inh-1. Giardia lamblia trophozoite growth inhibition. Potency, µM (highest dose often 57.5 µM), for the others: top-dose activity change, negative = inhibition, usual class: inhibitors. hit rate 5% among 1,500. AID 2785;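 also: potency is read from the fitted curve at half-maximal effect; trophozoites exposed to compound for 48 h at 37 °C; % is scaled to controls: 0 for no effect and ±100 for the full control effect; nearly all actives have a fitted effect of over 70% in size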
Mammal cell tox – counter-screen for Giardia aldolase inhibitors: mammalian cell toxicity | hit rate 4% among 1,500 | Potency, µM (highest dose often 57.5 µM), without a hit: at the highest dose viability change, negative = toxicity, actives largely listed as inhibitors | AID 2786 | mammalian cell viability counter-screen, qHTS | shares compounds with Giardia FBPA inh-1;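 also: Chinese hamster ovary cells used as mammalian cytotoxicity surrogate; viability measured as cellular ATP by luminescence; potency is read from the fitted curve at half-maximal effect; compound exposure lasted 48 h before reading; % is scaled to controls: 0 for no effect and ±100 for the full control effect; nearly all actives have a fitted effect of over 60% in size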
Giardia FBPA inh-2 – confirmation of Giardia fructose-bisphosphate aldolase inhibitors | AID 2787 | shares compounds with Giardia FBPA inh-1 | Potency, µM (top dose mostly 57.5 µM), for inactives: at the highest dose activity change, negative = inhibition, hits mostly inhibitors | purified Giardia aldolase enzyme activity, qHTS | hit rate 5% among 1,500; also: potency is read from the fitted curve at half-maximal effect; % is scaled to controls: 0 for no effect and ±100 for the full control effect; nearly all actives have a fitted effect of over 45% in size
Rabbit FBPA inh – selectivity test for Giardia aldolase inhibitors: rabbit aldolase; shares compounds with Giardia FBPA inh-1; Rabbit muscle FBPA enzyme inhibition, selectivity counter-screen; Potency, µM (series often up to 57.5 µM), for the others: at the top dose activity, negative = inhibition, usual class: inhibitors; hit rate 4% among 1,500; AID 2794; also: potency is read from the fitted curve at half-maximal effect; % is scaled to controls: 0 for no effect and ±100 for the full control effect; nearly all actives have a fitted effect of over 60% in size
Target sequence (P00883 whole entry, looked up): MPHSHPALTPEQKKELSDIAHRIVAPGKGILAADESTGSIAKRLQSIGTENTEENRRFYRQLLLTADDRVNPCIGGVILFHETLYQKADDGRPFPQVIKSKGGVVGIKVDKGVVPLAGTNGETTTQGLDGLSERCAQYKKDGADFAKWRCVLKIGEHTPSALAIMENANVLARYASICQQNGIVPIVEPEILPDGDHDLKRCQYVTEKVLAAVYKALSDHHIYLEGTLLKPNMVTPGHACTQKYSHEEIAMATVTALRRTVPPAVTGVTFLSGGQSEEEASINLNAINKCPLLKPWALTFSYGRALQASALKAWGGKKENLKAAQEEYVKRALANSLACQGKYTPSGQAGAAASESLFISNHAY
GAPDH counter – GAPDH inhibition flagged for Giardia aldolase hits. Potency, µM (doses to about 57.5 µM), inactives show at the top dose activity change, negative = inhibition, actives largely listed as inhibitors. AID 2795. GAPDH coupling enzyme counterscreen, biochemical, qHTS. shares compounds with Giardia FBPA inh-1. hit rate 6% among 1,500; also: potency is read from the fitted curve at half-maximal effect; % is scaled to controls: 0 for no effect and ±100 for the full control effect; nearly all actives have a fitted effect of over 55% in size
WI-38 cytotox – toxic to WI-38 fibroblasts in PNC inhibitor counter-screen; 120 tested, under 10 active; WI-38 normal lung fibroblasts, ATPLite luminescence ATP viability, 24 h; shares compounds with Marburg entry inh; Potency, µM (series often up to 46.1 µM), for the others: at the top dose activity change, negative = cytotoxicity, hits mostly inhibitors
PNC inh conf – confirmation of perinucleolar compartment assembly inhibitors. shares compounds with Marburg entry inh. PC3M PTB-GFP, PNC prevalence imaging, 16 h. Potency, µM (titrated, usually from 46.1 µM), inactives show top-dose activity, negative = PNC inhibition, hits mostly inhibitors. hit rate 50% among 120
PC3M caspase – activates caspase 3/7 in PC3M cells in PNC counter-screen | shares compounds with Marburg entry inh | PC3M-GFP caspase 3/7 activation, luminescence, 24 h | activity change, positive = activation, % at 46.1 µM | 120 tested, under 10 active
Starred values were filed as active, the others as inactive; ? = inconclusive; . = no result given; [ ] = remark or other dose. Unless noted, calls follow the shape of the dose curve; as a rule, active = well fitted curve in the direction sought with a large enough effect; inconclusive = small, poorly fitted or top-dose-only effect, or another doubt; inactive = no such curve, though single readings can be large; an effect the other way counts as inactive or inconclusive.

SMILES	HCMV inh	FMDV inh	Lassa entry inh	Marburg entry inh	HCV inhibitor	Giardia FBPA inh-1	Giardia growth	Mammal cell tox	Giardia FBPA inh-2	Rabbit FBPA inh	GAPDH counter	others
CC(C)c1ccc(S(=O)(=O)/N=C2/C=C(Sc3ncn[nH]3)C(=O)c3ccccc32)cc1	.	22µM*	?	?	2.5µM*	0.45µM*	7.1µM*	25µM*	3.5µM*	16µM*	3.5µM*	WI-38 cytotox=-4%;PNC inh conf=?;PC3M caspase=-4
Cc1cc(SCC(=O)c2cc(C)n(C)c2C)nc2ccccc12	-21	-8%	?	?	-22%	-13%	.	.	.	.	.	WI-38 cytotox=-11%;PNC inh conf=?;PC3M caspase=5
CC(C)n1c(=S)[nH]c2c1c(=O)[nH]c(=O)n2C	14	-5%	7%	?	18%	16µM*	-7%[10.4 µM]	-6%	-3%	-18%	6%
Cc1cc(C)n(NC(=S)NC2CCCC2)c(=O)c1C#N	42	23%	-15%	11%[46.1 µM]	5%	18µM*	5%	9%	0%	15%	2%
COc1ccc(CCn2c(NN=C(C)C)nc3c2c(=O)[nH]c(=O)n3C)cc1	-35	?	.	.	1%	2.8µM*	-7%[38.3 µM]	-21%	13µM*	?	14µM*
O=C(N/N=C/c1ccccn1)c1ccco1	-1	0%	-17%	23%	15%	20µM*	-13%	-1%	-2%	-3%	-5%
CCC1C(=O)NCCN1Cc1ccc2c(c1)CN(Cc1ccc(OC)c(OC)c1)CCO2 (centres undefined)	.	-17%	.	.	.	.	.	.	.	.	.
CCCNc1nc(NCc2ccccc2OC)c2cnn(C)c2n1	-33	?	-10%[46.1 µM]	.	.	.	.	.	.	.	.
O=C(Nc1nc(-c2ccccn2)cs1)c1ccco1	-13	12%	?	?	?	16µM*	?	40µM*	1%	-7%	-19%
O=C(N/N=C1/C[C@@H](O)[C@@H](O)[C@@H]2[C@@H]3C(=O)N(c4cccc(Oc5ccccc5)c4)C(=O)[C@H]3CC[C@H]12)OCc1ccccc1	.	.	.	4%[14.2 µM]	.	1%[12.9 µM]	.	.	.	.	.
Cc1cc(Cl)c(OCCOCCN2CCN(C)CC2)c(Br)c1	3	-13%	-29%[46.1 µM]	?	?	22µM*	7%[10.4 µM]	13%	4%	3%	11%
COc1ccc(C2=NN(S(=O)(=O)c3ccccc3)C(c3ccccc3)C2)cc1 (centres undefined)	-20	5%	.	.	?	1%	.	.	.	.	.
CCc1ccc(NC(=S)Nn2cnnc2)cc1	39	9%	3%	6%[46.1 µM]	5%	-25%	.	.	.	.	.
Cc1cc(NC(=O)C(C)SCC(=O)OCC(=O)N(C)c2ccccc2)no1 (centres undefined)	-28	-9%	17%	?	-1%	.	.	.	.	.	.
COc1ccc(CCN(C)C(=O)C2CCCN(C3CCN(Cc4ccccc4)CC3)C2)cc1OC (centres undefined)	-27	-14%	.	.	?	18µM*	?	0%	-6%	-6%	6%
O[C@@H]1CO[C@@H](C=Cc2ccccc2)[C@H]1OCc1cccc(Br)c1	.	.	?	-5%[14.2 µM]	.	.	.	.	.	.	.
CCN(CC)c1ccc(S(=O)(=O)N2CCOCC2)cc1NC(=O)CN1CCN(Cc2ccccc2)CC1	?	-18%	.	.	?	20µM*	-22%	-8%	-3%	-5%	5%
CN[C@@H]1[C@H](O[C@@H]2O[C@H](C)[C@@](O)(CO)[C@H]2O[C@H]2[C@H](O)[C@H](O)[C@H](N=C(N)N)[C@@H](O)[C@@H]2N=C(N)N)O[C@@H](CO)[C@H](O)[C@H]1O	.	.	.	.	.	1%	.	.	.	.	.
CC(C)(C)c1cc(C(=O)N/N=C/c2ccccn2)n[nH]1	-9	59%	.	.	14%	16µM*	?	6%	8%	5%	-10%
O=C(NCc1cccc(F)c1)c1cccc(NC(=O)c2nsc3ccccc23)c1	69	26%	?	.	.	.	.	.	.	.	.
CC1CCCCN1S(=O)(=O)c1ccc(C(=O)Nc2nnc(-c3ccncc3)o2)cc1 (centres undefined)	-71*	-19%	?	?	-18%	5µM*	?	?	4%	13%	8%
NC1=C(O)C(=O)C(c2ccccc2)O1 (centres undefined)	10	-18%	.	.	3%	16µM*	6%[10.4 µM]	5%	-24%	-13%	-22%
COc1cccc(CN2CCN(Cc3cccc(Oc4ccccc4)c3)CC2)c1OC	-37	-21%	22%[46.1 µM]	-17%[46.1 µM]	?	16µM*	-25%	?	1%	-5%	5%
N#Cc1c(N)sc(=S)c2c1CCN(Cc1ccccc1)C2	.	.	.	.	-26%	1.3µM*	15%[38.3 µM]	-8%	32µM*	?	32µM*
Cc1cccc(-n2c(/C=C/c3c(C)[nH]c4ccccc34)nc3ccccc3c2=O)c1	7	-20%	3%[46.1 µM]	.	.	.	.	.	.	.	.
CC(=O)N1CCN(C(=S)NC(=O)c2c(-c3ccccc3Cl)noc2C)CC1	-8	-10%	-7%	-24%[46.1 µM]	-2%	16µM*	0%[10.4 µM]	0%	-3%	9%	2%
O=C(COc1ccc(Br)cc1Cl)NC1CCCCC1	?	-29%	8%	?	?	5%	.	.	.	.	.

High-throughput results (PubChem BioAssay)
